# Assay results taken from paper PMC12820563, “FoxP3 forms a head-to-head dimer in vivo and stabilizes its multimerization on adjacent microsatellites”.
# Whole data set: some 16,000 sequences, median “rpm ratio (pull-down/input)” near 0.5, cut for the highest 2% near 5.5. The sample as a whole holds a higher share of the highest values than the screen did.
# Molecular target: T1, MBP-FoxP3dN (Mus musculus, UniProt Q99JB6 188-423)
# T1 sequence: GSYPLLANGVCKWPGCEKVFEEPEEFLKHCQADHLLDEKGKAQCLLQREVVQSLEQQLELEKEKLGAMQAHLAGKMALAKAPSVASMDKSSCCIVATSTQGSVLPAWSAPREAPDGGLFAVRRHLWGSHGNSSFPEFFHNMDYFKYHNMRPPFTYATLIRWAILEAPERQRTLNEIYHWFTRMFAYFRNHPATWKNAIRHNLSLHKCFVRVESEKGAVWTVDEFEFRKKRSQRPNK
# Test: PD-seq (MBP pull-down with sequencing); 20 mM Tris-HCl pH 7.5, 100 mM NaCl, 1.5 mM MgCl2, 0.4 uM protein, 0.1 uM dsDNA library, 30 min, room temperature, amylose pull-down; high values mean tight binding
# Conditions: protein: recombinant; tags: His6-MBP; chain copies: 2; dsDNA, one strand shown
# Procedure, shortened: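 Binding is the reads-per-million enrichment of pull-down relative to input, pooled across replicates. For this, 0.4 µM His6-MBP-tagged mouse FoxP3 or FoxP1 fragment lacking the N-terminus, made in E. coli, was incubated with 0.1 µM Klenow-filled double-stranded degenerate DNA library for 30 min at room temperature in Tris pH 7.5 buffer with NaCl and MgCl2. Complexes bound to amylose resin were washed three times before proteinase K released the DNA for PCR barcoding and Illumina sequencing.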
row,Sequence,binding signal
1,GATGATTGTTCTCCCAGCTGATGAATTCATTCCGTCGAGTAAACAAATTTTCCTAATCTTTCTGTTCAAGCGCCATCTAC,0.236 RPM ratio (pull-down/input)
2,GATGATTGTTCTCCCAGCTGATGAATTGACCGAATCGAGTAAACAAATTTTCCTAATCTTTCTGTTCAAGCGCCATCTAC,0.227 RPM ratio (pull-down/input)
3,GATGATTGTTCTCCCAGCTGATGAATTTTTTGCCTCGAGTAAACAAATTTTCCTAATCTTTCTGTTCAAGCGCCATCTAC,0.432 RPM ratio (pull-down/input)
4,GATGATTGTTCTCCCAGCTGATGAATTGAGCACGTCGAGTAAACAAATTTTCCTAATCTTTCTGTTCAAGCGCCATCTAC,0.919 RPM ratio (pull-down/input)
5,GATGATTGTTCTCCCAGCTGATGAATTACTGTTCTCGAGTAAACAAATTTTCCTAATCTTTCTGTTCAAGCGCCATCTAC,0.662 RPM ratio (pull-down/input)
6,GATGATTGTTCTCCCAGCTGATGAATTCTGTTGTTCGAGTAAACAAATTTTCCTAATCTTTCTGTTCAAGCGCCATCTAC,7.51 RPM ratio (pull-down/input)
7,GATGATTGTTCTCCCAGCTGATGAATTTCAGGGCTCGAGTAAACAAATTTTCCTAATCTTTCTGTTCAAGCGCCATCTAC,0.225 RPM ratio (pull-down/input)
8,GATGATTGTTCTCCCAGCTGATGAATTGCAGCCTTCGAGTAAACAAATTTTCCTAATCTTTCTGTTCAAGCGCCATCTAC,2.83 RPM ratio (pull-down/input)
9,GATGATTGTTCTCCCAGCTGATGAATTATATTTATCGAGTAAACAAATTTTCCTAATCTTTCTGTTCAAGCGCCATCTAC,5.59 RPM ratio (pull-down/input)
10,GATGATTGTTCTCCCAGCTGATGAATTTAGTTGCTCGAGTAAACAAATTTTCCTAATCTTTCTGTTCAAGCGCCATCTAC,2.92 RPM ratio (pull-down/input)
11,GATGATTGTTCTCCCAGCTGATGAATTTAATCAATCGAGTAAACAAATTTTCCTAATCTTTCTGTTCAAGCGCCATCTAC,0.269 RPM ratio (pull-down/input)
12,GATGATTGTTCTCCCAGCTGATGAATTAAGTCGCTCGAGTAAACAAATTTTCCTAATCTTTCTGTTCAAGCGCCATCTAC,0.441 RPM ratio (pull-down/input)
13,GATGATTGTTCTCCCAGCTGATGAATTTCTAATCTCGAGTAAACAAATTTTCCTAATCTTTCTGTTCAAGCGCCATCTAC,0.288 RPM ratio (pull-down/input)
14,GATGATTGTTCTCCCAGCTGATGAATTATCAGCCTCGAGTAAACAAATTTTCCTAATCTTTCTGTTCAAGCGCCATCTAC,0.468 RPM ratio (pull-down/input)
15,GATGATTGTTCTCCCAGCTGATGAATTGCATCAATCGAGTAAACAAATTTTCCTAATCTTTCTGTTCAAGCGCCATCTAC,3.31 RPM ratio (pull-down/input)
16,GATGATTGTTCTCCCAGCTGATGAATTGTTTCTGTCGAGTAAACAAATTTTCCTAATCTTTCTGTTCAAGCGCCATCTAC,1 RPM ratio (pull-down/input)
17,GATGATTGTTCTCCCAGCTGATGAATTATTTTAGTCGAGTAAACAAATTTTCCTAATCTTTCTGTTCAAGCGCCATCTAC,0.414 RPM ratio (pull-down/input)
18,GATGATTGTTCTCCCAGCTGATGAATTAGTCCGTTCGAGTAAACAAATTTTCCTAATCTTTCTGTTCAAGCGCCATCTAC,0.434 RPM ratio (pull-down/input)
19,GATGATTGTTCTCCCAGCTGATGAATTGGTTGTGTCGAGTAAACAAATTTTCCTAATCTTTCTGTTCAAGCGCCATCTAC,5.42 RPM ratio (pull-down/input)
20,GATGATTGTTCTCCCAGCTGATGAATTTCTTCACTCGAGTAAACAAATTTTCCTAATCTTTCTGTTCAAGCGCCATCTAC,0.269 RPM ratio (pull-down/input)
21,GATGATTGTTCTCCCAGCTGATGAATTGTGCCTGTCGAGTAAACAAATTTTCCTAATCTTTCTGTTCAAGCGCCATCTAC,6.42 RPM ratio (pull-down/input)

row,Sequence,binding signal
1,GATGATTGTTCTCCCAGCTGATGAATTATGTTTCTCGAGTAAACAAATTTTCCTAATCTTTCTGTTCAAGCGCCATCTAC,4.18 RPM ratio (pull-down/input)
2,GATGATTGTTCTCCCAGCTGATGAATTCGAGCCATCGAGTAAACAAATTTTCCTAATCTTTCTGTTCAAGCGCCATCTAC,1.13 RPM ratio (pull-down/input)
3,GATGATTGTTCTCCCAGCTGATGAATTCTTTGCCTCGAGTAAACAAATTTTCCTAATCTTTCTGTTCAAGCGCCATCTAC,0.403 RPM ratio (pull-down/input)
4,GATGATTGTTCTCCCAGCTGATGAATTTTATTGTTCGAGTAAACAAATTTTCCTAATCTTTCTGTTCAAGCGCCATCTAC,6.02 RPM ratio (pull-down/input)
5,GATGATTGTTCTCCCAGCTGATGAATTTTGTTTGTCGAGTAAACAAATTTTCCTAATCTTTCTGTTCAAGCGCCATCTAC,7.3 RPM ratio (pull-down/input)
6,GATGATTGTTCTCCCAGCTGATGAATTATGTGTATCGAGTAAACAAATTTTCCTAATCTTTCTGTTCAAGCGCCATCTAC,5.73 RPM ratio (pull-down/input)
7,GATGATTGTTCTCCCAGCTGATGAATTTGCTGTATCGAGTAAACAAATTTTCCTAATCTTTCTGTTCAAGCGCCATCTAC,4.72 RPM ratio (pull-down/input)
8,GATGATTGTTCTCCCAGCTGATGAATTTGGTTGGTCGAGTAAACAAATTTTCCTAATCTTTCTGTTCAAGCGCCATCTAC,2.96 RPM ratio (pull-down/input)
9,GATGATTGTTCTCCCAGCTGATGAATTTATTTGATCGAGTAAACAAATTTTCCTAATCTTTCTGTTCAAGCGCCATCTAC,2.62 RPM ratio (pull-down/input)
10,GATGATTGTTCTCCCAGCTGATGAATTTTGTACGTCGAGTAAACAAATTTTCCTAATCTTTCTGTTCAAGCGCCATCTAC,1.18 RPM ratio (pull-down/input)
11,GATGATTGTTCTCCCAGCTGATGAATTGTATGTTTCGAGTAAACAAATTTTCCTAATCTTTCTGTTCAAGCGCCATCTAC,3.89 RPM ratio (pull-down/input)
12,GATGATTGTTCTCCCAGCTGATGAATTTGGGCATTCGAGTAAACAAATTTTCCTAATCTTTCTGTTCAAGCGCCATCTAC,4.79 RPM ratio (pull-down/input)
13,GATGATTGTTCTCCCAGCTGATGAATTGTATAACTCGAGTAAACAAATTTTCCTAATCTTTCTGTTCAAGCGCCATCTAC,0.812 RPM ratio (pull-down/input)
14,GATGATTGTTCTCCCAGCTGATGAATTAGTGCATTCGAGTAAACAAATTTTCCTAATCTTTCTGTTCAAGCGCCATCTAC,7.28 RPM ratio (pull-down/input)
15,GATGATTGTTCTCCCAGCTGATGAATTATGGAAATCGAGTAAACAAATTTTCCTAATCTTTCTGTTCAAGCGCCATCTAC,0.4 RPM ratio (pull-down/input)
16,GATGATTGTTCTCCCAGCTGATGAATTTGCGTGTTCGAGTAAACAAATTTTCCTAATCTTTCTGTTCAAGCGCCATCTAC,3.79 RPM ratio (pull-down/input)
17,GATGATTGTTCTCCCAGCTGATGAATTAGCCGACTCGAGTAAACAAATTTTCCTAATCTTTCTGTTCAAGCGCCATCTAC,0.205 RPM ratio (pull-down/input)
18,GATGATTGTTCTCCCAGCTGATGAATTTCTGCTGTCGAGTAAACAAATTTTCCTAATCTTTCTGTTCAAGCGCCATCTAC,0.378 RPM ratio (pull-down/input)
19,GATGATTGTTCTCCCAGCTGATGAATTTTGCGGATCGAGTAAACAAATTTTCCTAATCTTTCTGTTCAAGCGCCATCTAC,0.597 RPM ratio (pull-down/input)
20,GATGATTGTTCTCCCAGCTGATGAATTACGTGACTCGAGTAAACAAATTTTCCTAATCTTTCTGTTCAAGCGCCATCTAC,0.737 RPM ratio (pull-down/input)
